The source of these data is PubChem BioAssay.

SMILES strings stand for the structures. The source made the active and inactive calls.

Assay [1] relates to Human papillomavirus type 1a protein E7 (residues 44-93). As to the kind of experiment: HPV1a E7 fragment binders on microarrays, primary screen, biochemical, small-molecule microarray, residues 44-93, 635 nm fluorescence (AID 1108).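 Further: E7 fragment applied at 1 µg/mL in TBST for 1 h at 4 C; score combines spot fluorescence with its signal to noise ratio.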 Particulars: small-molecule microarray binding, fluorescence 635 nm; higher = more signal.
A short description of assay [2]: modulators of HCV replicon luciferase signal, primary screen, HCV replication inhibitor project, Huh7 cells, luciferase reporter (AID 1109).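 Further: huh7 hepatoma cells harbouring a luciferase neomycin HCV replicon reporter; luciferase luminescence as measure of HCV replicon replication; test concentration not given here.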 Particulars: 48 h, higher = more signal. (Replicon systems follow genome replication, usually without infectious particles.)
Assay [3] deals with Left-right determination factor 2 (Homo sapiens) (UniProt O00292). As to the kind of experiment: LEFTY2 binders on small-molecule microarrays, primary screen, biochemical, small-molecule microarray, 635 nm fluorescence scan (AID 1110). The conditions noted are these: LEFTY2 binding, higher = more signal.
Left-right determination factor 2 (Homo sapiens), sequence (O00292 whole entry, looked up): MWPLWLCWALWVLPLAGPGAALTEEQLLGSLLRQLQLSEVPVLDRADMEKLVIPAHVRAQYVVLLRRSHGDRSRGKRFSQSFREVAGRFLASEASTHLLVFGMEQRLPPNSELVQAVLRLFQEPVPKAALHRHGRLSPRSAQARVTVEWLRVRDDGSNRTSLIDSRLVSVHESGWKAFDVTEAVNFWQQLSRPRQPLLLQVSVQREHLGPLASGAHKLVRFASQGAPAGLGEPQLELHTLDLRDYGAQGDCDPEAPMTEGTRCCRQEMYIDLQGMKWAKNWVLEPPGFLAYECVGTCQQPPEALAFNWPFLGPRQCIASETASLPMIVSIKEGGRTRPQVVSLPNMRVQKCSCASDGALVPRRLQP
For assay [4], the target named is Calmodulin-1 (Homo sapiens) (UniProt P0DP23). As to the kind of experiment: CALM1 binders on microarrays, EGTA buffer, profiling panel, biochemical, small-molecule microarray, Cy5-labelled CALM1 (AID 1111).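 Further: labelled calmodulin applied in Tris saline Tween buffer holding calcium plus EGTA and DTT.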 Particulars: Cy5-CALM1 binding fluorescence, higher = more signal.
Assay [5] shares this target. As to the kind of experiment: calcium-bound CALM1 binders on microarrays, profiling panel, artefact control for SMM control-protein annotation, biochemical, small-molecule microarray, Cy5-labelled CALM1, plus calcium (AID 1112).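 Further: score merges spot fluorescence with signal to noise from triplicate slides.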 Particulars: Cy5-CALM1 binding fluorescence, higher = more signal.
Assay [6] in a line: small-molecule microarray binders of probe aWnt5a, primary screen, biochemical, biotinylated probe, 635/667 nm fluorescence (AID 1113).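 Further: score merges 667 nm fluorescence intensity with signal-to-noise per printed feature.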 Particulars: higher = more signal.
Assay [7] can be described thus: small-molecule microarray binders of probe aShh, primary screen, biochemical, biotinylated probe, 635/667 nm fluorescence (AID 1114).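 Further: probe is biotin-labelled aShh protein from a stem cell growth factor screen; measures binding of labelled protein to compounds printed on the slide; score merges feature fluorescence at 667 nm with signal-to-noise.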 The conditions noted are these: higher = more signal.
The nature of assay [8]: small-molecule microarray binders of probe aNog, primary screen, biochemical, biotinylated probe, 635/667 nm fluorescence (AID 1115).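 Further: probe is biotinylated aNog protein used at 0.15 µg/mL for 1 h at 4 C; z-score combines 667 nm fluorescence of each spot with its signal to noise.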 The conditions noted are these: higher = more signal.
Assay [9] has as its target Torsin-1A-interacting protein 1 (Homo sapiens) (UniProt Q5JTV8). As to the kind of experiment: LAP1 binders from COS7 cell lysate, primary screen, small-molecule microarray, 635/667 nm fluorescence (AID 1116). Particulars: COS7-hLAP1 lysate binding, 635 nm fluorescence, higher = more signal.
For assay [10], the target named is Alpha-bungarotoxin (Bungarus multicinctus) (UniProt P60615). As to the kind of experiment: alpha-bungarotoxin binders on microarray, profiling panel, artefact control for SMM control protein annotation, biochemical, small-molecule microarray, Alexa647 label, 635/667 nm fluorescence (AID 1117). Particulars: alpha-BTX-A647 binding fluorescence, higher = more signal.
Alpha-bungarotoxin (Bungarus multicinctus), sequence (P60615 whole entry, looked up): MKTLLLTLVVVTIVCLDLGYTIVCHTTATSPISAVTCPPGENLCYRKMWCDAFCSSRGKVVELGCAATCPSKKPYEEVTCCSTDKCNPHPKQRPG

In another assay the target is Albumin (Bos taurus) (UniProt P02769). As to the kind of experiment: bovine serum albumin binders on microarray, profiling panel, artefact control for SMM control protein annotation, biochemical, small-molecule microarray, Alexa647 label, 635/667 nm fluorescence (AID 1118).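 Further: score merges 667 nm emission intensity and signal-to-noise per printed compound spot.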 Particulars: BSA-A647 binding, fluorescence 635 nm, higher = more signal.
Albumin (Bos taurus), sequence (P02769 whole entry, looked up): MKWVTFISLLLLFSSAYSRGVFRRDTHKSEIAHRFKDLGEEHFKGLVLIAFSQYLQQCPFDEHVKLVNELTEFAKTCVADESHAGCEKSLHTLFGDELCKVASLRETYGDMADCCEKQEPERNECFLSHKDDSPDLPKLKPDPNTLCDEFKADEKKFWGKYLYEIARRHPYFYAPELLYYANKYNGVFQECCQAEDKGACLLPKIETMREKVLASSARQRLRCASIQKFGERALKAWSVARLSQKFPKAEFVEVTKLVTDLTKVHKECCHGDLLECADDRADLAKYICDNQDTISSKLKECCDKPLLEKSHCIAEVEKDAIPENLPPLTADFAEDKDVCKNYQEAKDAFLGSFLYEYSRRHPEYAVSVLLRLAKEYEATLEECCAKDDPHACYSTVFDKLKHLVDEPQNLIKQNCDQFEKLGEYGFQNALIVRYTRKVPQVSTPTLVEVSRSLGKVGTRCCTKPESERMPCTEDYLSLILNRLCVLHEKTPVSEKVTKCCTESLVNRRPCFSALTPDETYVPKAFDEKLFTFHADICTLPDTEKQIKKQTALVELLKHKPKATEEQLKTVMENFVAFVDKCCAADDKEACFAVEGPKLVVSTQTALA
Assay [11] can be described thus: small-molecule microarray binders of probe aXIP, primary screen, biochemical, NeuroSMM set, 635/667 nm fluorescence (AID 1119).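 Further: probe is the protein aXip251-270 applied at 1 µg/mL to compound-printed slides; binding of probe to printed compounds measured as 667 nm fluorescence plus signal to noise.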 Particulars: higher = more signal, called active from +8 up or from −8 down.
Assay [12] is described as follows: small-molecule binders of probe aNOTCH3, primary screen, biochemical, small-molecule microarray, 635/667 nm fluorescence (AID 1120).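 Further: probe is a biotin-tagged antibody raised against NOTCH3 rather than NOTCH3 protein; score merges spot fluorescence near 667 nm with spot signal to noise.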 Particulars: higher = more signal.
Assay [13] can be described thus: small-molecule binders of probe aNOTCH2, primary screen, biochemical, small-molecule microarray, 635/667 nm fluorescence (AID 1121).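 Further: score merges feature fluorescence read at 667 nm with its signal to noise.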 The conditions noted are these: higher = more signal.
For assay [14], the target named is Carbonic anhydrase 2 (Homo sapiens) (UniProt P00918). As to the kind of experiment: CAII small-molecule binders, profiling panel, biochemical, small-molecule microarray, Alexa647-labelled CAII (AID 1122). Particulars: CAII-A647 binding fluorescence, higher = more signal.
The nature of assay [15]: COS7 lysate on small-molecule microarray, probe aHis, 635 nm (AID 1123).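 Further: z-score combines 667nm fluorescence intensity with signal-to-noise per printed compound spot.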 The conditions noted are these: COS7 cell lysate, fluorescence, higher = more signal.
A short description of assay [16]: compound binding in COS7 lysate, probe aLAP1, primary screen, cell lysate, small-molecule microarray (AID 1124).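 Further: lysate comes from COS7 cells expressing LAP1 and is applied at 0.3 µg/mL; score merges spot fluorescence near 667 nm with signal-to-noise over triplicate slides.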 Particulars: probe aLAP1, fluorescence, higher = more signal.
A further assay concerns Sam68 (KHDRBS1). As to the kind of experiment: Sam68 small-molecule binders, primary screen, biochemical, small-molecule microarray, 635 nm fluorescence (AID 1125).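 Further: score merges 667 nm channel intensity with signal to noise over triplicate slides.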 Particulars: small-molecule microarray binding, higher = more signal.
Assay [17] deals with Chordin-like protein 2 (CHRDL2). As to the kind of experiment: CHRDL2 small-molecule binders, primary screen, biochemical, small-molecule microarray, 635 nm fluorescence (AID 1126).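 Further: printed compound slides probed with Chrdl2 protein at 4 µg/mL for 1 h at 4 C; score merges 667 nm emission intensity with signal to noise over three replicate slides.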 Particulars: small-molecule microarray binding, fluorescence 635 nm; higher = more signal.
Assay [18] concerns the target Concanavalin-A (Canavalia ensiformis) (UniProt P02866). As to the kind of experiment: ConA small-molecule binders, primary screen, artefact control for SMM control protein annotation, biochemical, small-molecule microarray, Alexa647 label, 635 nm (AID 1127).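 Further: z combines 667 nm emission intensity with signal-to-noise across three replicate slides.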 Particulars: ConA-A647 binding fluorescence, higher = more signal.

Torsin-1A-interacting protein 1 (Homo sapiens), sequence (Q5JTV8 whole entry, looked up): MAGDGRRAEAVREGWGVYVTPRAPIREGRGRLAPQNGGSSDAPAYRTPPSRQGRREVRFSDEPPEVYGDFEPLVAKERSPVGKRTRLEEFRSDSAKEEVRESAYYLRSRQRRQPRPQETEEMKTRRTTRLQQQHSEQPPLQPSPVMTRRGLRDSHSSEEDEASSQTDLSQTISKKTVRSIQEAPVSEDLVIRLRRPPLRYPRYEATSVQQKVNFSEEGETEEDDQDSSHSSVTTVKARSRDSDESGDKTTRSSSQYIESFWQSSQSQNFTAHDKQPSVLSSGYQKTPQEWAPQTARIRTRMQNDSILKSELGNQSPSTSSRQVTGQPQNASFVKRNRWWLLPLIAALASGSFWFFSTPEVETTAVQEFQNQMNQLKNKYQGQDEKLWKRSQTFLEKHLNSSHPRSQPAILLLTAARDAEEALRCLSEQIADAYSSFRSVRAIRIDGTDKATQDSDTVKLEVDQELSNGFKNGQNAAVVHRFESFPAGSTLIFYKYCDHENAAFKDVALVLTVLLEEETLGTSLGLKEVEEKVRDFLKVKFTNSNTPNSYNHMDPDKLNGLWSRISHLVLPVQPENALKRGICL
Concanavalin-A (Canavalia ensiformis), sequence (P02866 whole entry, looked up): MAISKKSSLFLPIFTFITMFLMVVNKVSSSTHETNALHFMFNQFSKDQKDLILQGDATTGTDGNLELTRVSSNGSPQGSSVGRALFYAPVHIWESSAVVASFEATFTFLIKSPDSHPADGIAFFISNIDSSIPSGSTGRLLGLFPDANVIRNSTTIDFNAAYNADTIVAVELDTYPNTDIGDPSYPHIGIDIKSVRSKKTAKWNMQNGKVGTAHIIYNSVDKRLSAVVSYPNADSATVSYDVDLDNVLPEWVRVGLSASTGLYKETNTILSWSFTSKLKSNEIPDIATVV

As to `CCCCC(=O)N(Cc1ccccc1F)[C@@H]1CC(C(=O)NCCO)=C[C@H](Oc2c(I)cc(CO)cc2OC)[C@H]1O`, the composite z-score was determined as 1.42 in [1]; 1.29 in assay [3]; 3.17 in assay [4]; 1.4 in [5]; 0.0004 in [6]; 0.123 in [7]. In addition, the composite z-score in assay [8] was -0.083; in assay [9] it was 0.994; in assay [10], 1.79; in the assay with Albumin (Bos taurus), -0.823; in assay [12], 0.201; in [13] it was -0.0128. Further, the composite z-score was found to be 0.521 in assay [14]; 1.54 in assay [15]; 0.44 in [16]; 1.3 in the assay with Sam68 (KHDRBS1); 1.5 in [17]; 1.19 in assay [18]. In assay [2], this compound had a z-score of -1.06. Besides, the composite Z-score in assay [11] was -0.685 (inactive).

In the case of `O=C1NC(=O)C2C1C=CC(C(O)c1cccs1)N2Nc1ccccn1` (stereo not given), the composite z-score in assay [1] was 0.348; in [3], 0.451; in [4] it was 0.0761; in assay [5], -0.576; in assay [6] it was -0.096; in assay [7], -0.214. Also, the composite z-score is 0.0516 in assay [8]; 1.32 in [9]; 1.19 in assay [10]; 0.426 with Albumin (Bos taurus); 0.118 in assay [12]; -0.0826 in assay [13]. Further, the composite z-score in [14] was determined as 0.803; in [15], 1.21; in assay [16], 0.0919; in the assay with Sam68 (KHDRBS1), 0.248; in assay [17], 0.129; in [18] it was 0.766. In addition, in assay [2], the z-score is 0.755. In assay [11], the composite Z-score is 0.32 (inactive).

Take `C=C(CCCC)/C(=C/C[C@H](OC(C)=O)c1ccc(CO)o1)c1cc(C(=O)OC)ccc1OC`: the composite z-score in assay [1] is 1.4; in assay [3], 0.305; in [4] it was 0.184; in assay [5], -0.592; in assay [6], -0.101; in assay [7] it was 0.0639. Moreover, the composite z-score in [8] is 0.116; in assay [9], 0.599; in assay [10] it was 1.44; in the assay with Albumin (Bos taurus) it was 0.588; in assay [12], 0.133; in [13], -0.149. In addition, the composite z-score in [14] was found to be 0.694; in [15], 0.699; in assay [16], 0.53; with Sam68 (KHDRBS1), 1.17; in assay [17], 0.323; in [18], 0.902. The z-score in assay [2] was -1.58. Besides, in [11], the composite Z-score was 0.297 (inactive).

`CCCCC(=C=CC[C@H](O)c1ccccc1OCCO)C[C@H](O)c1cc(Cl)cc(Cl)c1O`: the composite z-score in assay [1] was 0.405; in assay [3], -0.408; in assay [4], 0.684; in [5], 0.466; in [6], -0.0445; in assay [7], 0.0278. For the same compound, the composite z-score in assay [8] was 0.22; in assay [9] it was 0.582; in assay [10], 0.876; with Albumin (Bos taurus), 0.233; in assay [12], -0.0448; in assay [13] it was -0.175. Also, the composite z-score in [14] is 0.649; in assay [15], 0.499; in [16] it was 0.569; in the assay on Sam68 (KHDRBS1) it was 0.811; in assay [17], -0.473; in assay [18], 0.907. Besides, the z-score in assay [2] is -1.18. Also, the composite Z-score in assay [11] is 0.45 (inactive).

As to `O=C(NCC(O)CO)[C@@]1(Cc2ccccc2)N=C(c2ccc(OCCCO)cc2)O[C@H]1c1ccccc1` (stereo not given in full), the composite z-score in assay [1] is 0.546; in [3], -1.13; in [4], 2.01; in [5] it was 1.36; in assay [6], -0.241; in assay [7], 0.334. Also, the composite z-score in assay [8] was -0.57; in assay [9], 2.48; in assay [10], 1.77; in the assay with Albumin (Bos taurus), 0.944; in assay [12] it was 0.331; in [13] it was 0.257. Besides, the composite z-score in assay [14] was 0.852; in assay [15], 2.83; in assay [16] it was 1.01; in the assay on Sam68 (KHDRBS1), 1.24; in assay [17] it was -1.34; in [18], 0.785. This compound also showed a z-score in assay [2] of -0.99. For the same compound, the composite Z-score in assay [11] was 0.805 (inactive).

In the case of `CN1C(=O)C2C=CC(C(O)c3ccc(Br)cc3)N(Nc3ccccc3)C2C1=O` (stereo not given), the composite z-score in assay [1] is -0.0441; in assay [3], -1.43; in assay [4], -0.209; in [5] it was 0.394; in [6], -0.124; in assay [7], -0.178. The composite z-score in assay [8] is 0.154; in [9], 0.65; in [10], -0.292; with Albumin (Bos taurus), 0.768; in assay [12] it was 0.145; in [13], 0.0498. Further, the composite z-score in [14] is 0.678; in [15], 0.991; in assay [16], 0.204; in the assay on Sam68 (KHDRBS1) it was 0.168; in [17] it was -0.723; in [18], -0.597. Moreover, the z-score in assay [2] turned out to be 0.15. The composite Z-score in assay [11] is 0.304 (inactive).
